# Compound activity (PubChem)
# Shown are actives, neighbours in structure and some others; about 12% of the full set was active somewhere.
# HP1b binding inh – HTS for Inhibitors of HP1-beta Chromodomain Interactions with Methylated Histone Tails. AlphaScreen HP1-beta / biotin-H3K9me3 peptide binding. Potency, µM (highest dose often 114 µM), without a hit: at the top dose activity change, negative = inhibition, actives largely listed as inhibitors. actives 0.56% (n = 390,000). AID 540317, 2011; note: potency is the fitted concentration of half-maximal effect; nearly all actives have a fitted effect of over 70% in size
#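 HP1-beta protein (50 nM final) preincubated 30 min at room temperature with biotinylated H3(1-18)K9me3 peptide (50 nM) in PBS pH 7.4, 0.01% Tween-20, then compound added for 30 min. AlphaScreen streptavidin donor/nickel chelate acceptor beads (10 ug/mL final), 30 min dark, luminescence read.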
# PLK1 PBD block – qHTS for Inhibitors of PLK1-PDB (polo-like kinase 1 - polo-box domain): Primary Screen; Plk1 PBD binding of FITC phosphopeptide, fluorescence polarization; Potency, µM, inactives show max response, negative = inhibition, usual class: inhibitors; actives 2.8% (n = 360,000); AID 720504, 2013; note: potency is the fitted concentration of half-maximal effect; series mostly up to about 57 µM; % is set by controls: 0 for no effect and ±100 for the full control effect; nearly all actives have a fitted effect of over 65% in size
# PI5P4Ka inh – qHTS for Inhibitors of phosphatidylinositol 5-phosphate 4-kinase (PI5P4K); Phosphatidylinositol 5-phosphate 4-kinase type-2 alpha (Homo sapiens), P48426; PI5P4Kalpha enzyme, ADP-Glo luminescence, 60 min; stronger effect = lower value; max response, %; actives 1.2% (n = 330,000); AID 652105, 2013; active = max response of -50% or lower; inconclusive = between -30% and -50%; inactive = -30% or higher; note: value at the top dose of about 77 µM; % is set by controls: 0 for no effect and ±100 for the full control effect
#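 Controls without substrate or without enzyme flank wells where PI5P4Kalpha converts substrate using 5 microM ATP (final). Incubation lasts 60 minutes at room temperature; ADP formed is read by ADP-Glo luminescence.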
# JMJD2A Tudor – qHTS Assay for Inhibitors of JMJD2A-Tudor Domain. Lysine-specific demethylase 4A (Homo sapiens), O75164. AlphaScreen JMJD2A-Tudor / H3K4me3 peptide binding. Potency, µM (doses to about 114 µM), without a hit: at the highest dose activity change, negative = inhibition, hits mostly inhibitors. actives 4.4% (n = 390,000). AID 504339, 2011; note: potency is the fitted concentration of half-maximal effect; % is set by controls: 0 for no effect and ±100 for the full control effect; nearly all actives have a fitted effect of over 50% in size
# Target sequence (O75164 whole entry, looked up, the tested form may be a part): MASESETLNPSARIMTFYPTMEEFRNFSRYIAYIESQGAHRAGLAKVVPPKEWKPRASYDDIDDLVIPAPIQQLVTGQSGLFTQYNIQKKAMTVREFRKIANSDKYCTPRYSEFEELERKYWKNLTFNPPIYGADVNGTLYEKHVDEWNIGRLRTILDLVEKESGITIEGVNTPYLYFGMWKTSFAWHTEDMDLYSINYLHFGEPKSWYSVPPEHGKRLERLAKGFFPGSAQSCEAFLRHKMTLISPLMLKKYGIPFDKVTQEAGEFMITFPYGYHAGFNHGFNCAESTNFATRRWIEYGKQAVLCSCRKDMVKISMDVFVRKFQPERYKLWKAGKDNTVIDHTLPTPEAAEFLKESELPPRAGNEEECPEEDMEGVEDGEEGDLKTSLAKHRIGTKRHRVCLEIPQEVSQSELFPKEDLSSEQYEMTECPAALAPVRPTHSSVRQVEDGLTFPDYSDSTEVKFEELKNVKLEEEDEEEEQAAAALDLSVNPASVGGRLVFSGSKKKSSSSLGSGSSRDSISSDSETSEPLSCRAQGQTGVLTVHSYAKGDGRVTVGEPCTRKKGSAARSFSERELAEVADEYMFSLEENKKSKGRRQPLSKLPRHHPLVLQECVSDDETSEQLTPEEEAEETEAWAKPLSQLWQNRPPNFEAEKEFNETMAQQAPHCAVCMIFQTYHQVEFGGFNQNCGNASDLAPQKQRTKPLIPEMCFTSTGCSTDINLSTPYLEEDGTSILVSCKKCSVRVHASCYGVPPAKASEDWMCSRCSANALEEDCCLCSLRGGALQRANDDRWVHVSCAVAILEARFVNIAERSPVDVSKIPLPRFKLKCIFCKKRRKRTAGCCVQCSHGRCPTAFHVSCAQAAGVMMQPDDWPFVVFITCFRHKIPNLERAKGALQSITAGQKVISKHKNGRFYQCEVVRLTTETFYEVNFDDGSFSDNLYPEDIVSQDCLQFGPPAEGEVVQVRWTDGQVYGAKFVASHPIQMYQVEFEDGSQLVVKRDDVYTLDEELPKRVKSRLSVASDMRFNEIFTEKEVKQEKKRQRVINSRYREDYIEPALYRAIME
# BAZ2B block – qHTS Assay for Inhibitors of BAZ2B. Bromodomain adjacent to zinc finger domain protein 2B (Homo sapiens), Q9UIF8. AlphaScreen BAZ2B-H3K14Ac peptide displacement. Potency, µM (doses to about 114 µM), for the others: top-dose activity change, negative = inhibition, hits mostly inhibitors. actives 4.4% (n = 360,000); note: potency is the fitted concentration of half-maximal effect; % is set by controls: 0 for no effect and ±100 for the full control effect; nearly all actives have a fitted effect of over 60% in size
#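 AlphaScreen displacement: compounds (up to 110uM) incubated 30 min at room temperature with a preformed 50 nM BAZ2B/50 nM biotinylated H3K14Ac peptide complex in PBS pH 7.4 with Tween-20. Donor and acceptor beads at 10 ug/mL final added, 20 min light-protected before reading.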
# G9a block – qHTS Assay for Inhibitors of Histone Lysine Methyltransferase G9a; Histone-lysine N-methyltransferase EHMT2 (Homo sapiens), Q96KQ7; G9a H3K9 monomethylation, AlphaScreen, 2 h; AID 504332, 2011; actives 8.8% (n = 350,000); Potency, µM (titrated, usually from 102 µM), for the others: at the highest dose activity, negative = inhibition, usual class: inhibitors; note: potency is the fitted concentration of half-maximal effect; % is set by controls: 0 for no effect and ±100 for the full control effect; nearly all actives have a fitted effect of over 75% in size
#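 Methyltransferase reactions run at room temperature for 2 h (20 nM enzyme, 500 nM biotin-H3K9 peptide, 20 uM SAM) after a 15 min compound preincubation; product detected by AlphaScreen beads and anti-H3K9me1 antibody.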
# Numbers without * were called inactive; ? = inconclusive; . = not tested or not shown; ! = not confirmed by another sample; [ ] = another dose, or the depositor's remark. Unless noted, calls come from the whole dose curve; as a rule, active = well fitted curve in the direction sought with a large enough effect; inconclusive = small, poorly fitted or top-dose-only effect, or another doubt; inactive = no such curve, though single readings can be large; an effect the other way counts as inactive or inconclusive.
SMILES,HP1b binding inh,PLK1 PBD block,PI5P4Ka inh,JMJD2A Tudor,BAZ2B block,G9a block
CCOc1ccc(N2C(=O)/C(=C/c3ccco3)C(=O)NC2=S)cc1,1.6µM*,1.3µM*,-82*,0.79µM*,28µM*,16%[0.501 µM]
CC(C)(C)NS(=O)(=O)c1ccc(OCC(=O)N2CCN(Cc3ccccc3)CC2)cc1,1%,-11%,-5,-14%,-17%,-25%
Cc1ccc(-n2nc(C)c(C3C(C#N)=C(N)Oc4c3c(=O)oc3ccccc43)c2Cl)cc1 (stereo unspecified),.,.,.,.,2%,1%[59 µM]
Cc1c(N=Cc2c(O)n(Cc3ccco3)c(=O)[nH]c2=O)c(=O)n(-c2ccccc2)n1C,8%,-23%,-6,-32%,-26%,?
C[C@@H](Cc1ccccc1)NCCC(c1ccccc1)c1ccccc1,.,.,.,.,.,-23%[5.15 µM]
O=C(C[N+]12CCC(CC1)C(CO)C2)c1ccc([N+](=O)[O-])cc1 (stereo unspecified),54%,2%,5,-7%,-13%,35µM*
CCC12CN3CC(CC)(CN(C1)C3c1c(C)[nH]c(=O)[nH]c1=O)C2=O (stereo unspecified),45%,.,.,-8%,-34%,?
COC(=O)[C@@H]1N=C(c2ccc(OC)cc2)O[C@]12C(=O)N(C)c1cccc(Cl)c12,.,-4%,0,.,.,.
O=C1NC(=O)N(c2ccccc2)C(=O)/C1=C\c1ccc([N+](=O)[O-])o1,.,.,.,.,40µM*,13µM*
CS(=O)(=O)NNP(=O)(NNS(C)(=O)=O)NC(=O)c1ccc(Br)cc1,44%,-5%,3,-17%,-14%,45µM*
CN1CC(CNC(=O)OCc2ccccc2)CC2c3cccc4c3c(cn4C)CC21 (stereo unspecified),.,.,.,.,.,-44%[2.33 µM]
CCCCCCCCN=Cc1c(O)[nH]c(=O)[nH]c1=O,27%,-10%,-1,-7%,2%,.
CCC(=O)Nc1nc2ccccc2n1CCN(C)C,-11%,-3%,2,40µM*,?,32µM*
Cc1ccccc1N1C(=O)NC(=O)/C(=C\c2cc(Br)c(N3CCOCC3)o2)C1=O,?,104%,-75*,-27%,?,?
Cc1ccccc1-n1c(O)c(/C=C/C=Nc2ccccc2)c(=O)[nH]c1=O,36%,74%,?,-7%,5%,2%[59 µM]
CCN(CC)c1ccc(/C=C2\C(=O)NC(=O)N(Cc3ccco3)C2=O)cc1,-12%,?,-57*,?,50µM*,?
O=C(CSc1nnnn1-c1ccccc1)Nc1ccc(N2CCOCC2)c(Cl)c1,32%,-1%,.,-23%,0%,13µM*
O=C(COc1ccccc1)N1CCN(C/C=C/c2ccccc2)CC1,23%,-3%,.,-11%,-9%,1%[12.7 µM]
O=C(Cc1ccccc1)N1CCN(Cc2ccc(Cl)cc2)CC1,?,-11%,0,10µM*,.,.
C=CCNC(=S)/N=C/c1c(O)[nH]c(=O)[nH]c1=O,21%,-10%,-52*,-3%,8%,.
C=C1C([C@@]2(C)C(OC(C)=O)CC(=O)O[C@@](C)(COC(C)=O)C2CC(=O)OC)C(OC=O)C(OC(=O)C(OC(C)=O)C(C)CC)[C@]2(C)C(c3ccoc3)CC(=O)C12O (stereo partly specified),.,.,.,.,.,-28%[2.33 µM]
CCOC(=O)c1c(C)n(Cc2ccc3c(c2)OCO3)c2ccc(O)cc12,-13%,-7%,0,-15%,?,?
COc1ccc2c(CCN)c[nH]c2c1,2%,2%,-4,-18%,-26%,17%[59 µM]
O=C(Nc1ccc(Oc2ccc(Cl)cc2)c(Cl)c1)c1cc(I)cc(I)c1O,-13%,?,-55*,79µM*,?,?
